This is a sample that favours compounds with a hit; in the whole collection about 7% have one here.
HP1b chromo inh – HP1-beta chromodomain-methylated histone interaction inhibition. actives 0.56% (n = 390,000). AID 540317. P83916. AlphaScreen HP1-beta / biotin-H3K9me3 peptide binding. Potency, µM (doses to about 114 µM), for inactives: at the top dose activity change, negative = inhibition, hits mostly inhibitors; note: potency is the fitted concentration of half-maximal effect; nearly all actives have a fitted effect of over 70% in size
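HP1-beta protein (50 nM final) preincubated 30 min at room temperature with biotinylated H3(1-18)K9me3 peptide (50 nM) in PBS pH 7.4, 0.01% Tween-20, then compound added for 30 min. AlphaScreen streptavidin donor/nickel chelate acceptor beads (10 ug/mL final), 30 min dark, luminescence read.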
PLK1 PBD inh – blocks phosphopeptide binding to human PLK1 polo-box domain; P53350; Plk1 PBD binding of FITC phosphopeptide, fluorescence polarization; Potency, µM, for the others: max response, negative = inhibition, most hits filed as inhibitors; actives 2.8% (n = 360,000); note: potency is the fitted concentration of half-maximal effect; series mostly up to about 57 µM; % is set by controls: 0 for no effect and ±100 for the full control effect; nearly all actives have a fitted effect of over 65% in size
JMJD2A Tudor inh – inhibitors of human JMJD2A Tudor domain; AID 504339; AlphaScreen JMJD2A-Tudor / H3K4me3 peptide binding; Potency, µM (series often up to 114 µM), inactives show at the highest dose activity change, negative = inhibition, hits mostly inhibitors; O75164; actives 4.4% (n = 390,000); note: potency is the fitted concentration of half-maximal effect; % is set by controls: 0 for no effect and ±100 for the full control effect; nearly all actives have a fitted effect of over 50% in size
PI5P4K alpha inh – blocks human PI5P4K alpha kinase activity; AID 652105; actives 1.2% (n = 330,000); max response, %; PI5P4Kalpha enzyme, ADP-Glo luminescence, 60 min; active compounds read low; active = max response of -50% or lower; inconclusive = between -30% and -50%; inactive = -30% or higher; note: value at the top dose of about 77 µM; % is set by controls: 0 for no effect and ±100 for the full control effect
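PI5P4Kalpha ADP-Glo assay; 5 microM ATP final; 60 min RT reaction; HEPES pH 7.4/EGTA/CHAPS, 5% DMSO; controls lacking substrate or enzyme; luminescent end-point.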
KAT2A inh – GCN5L2 (KAT2A) acetyltransferase inhibition; actives 0.21% (n = 390,000); Potency, µM (top dose mostly 58.9 µM), without a hit: top-dose activity change, negative = inhibition, hits mostly inhibitors; AID 504327; GCN5L2 HAT assay, ThioGlo1 CoA-SH fluorescence; Q92830; note: potency is the fitted concentration of half-maximal effect; % is set by controls: 0 for no effect and ±100 for the full control effect
Target sequence (Q92830 whole entry, looked up): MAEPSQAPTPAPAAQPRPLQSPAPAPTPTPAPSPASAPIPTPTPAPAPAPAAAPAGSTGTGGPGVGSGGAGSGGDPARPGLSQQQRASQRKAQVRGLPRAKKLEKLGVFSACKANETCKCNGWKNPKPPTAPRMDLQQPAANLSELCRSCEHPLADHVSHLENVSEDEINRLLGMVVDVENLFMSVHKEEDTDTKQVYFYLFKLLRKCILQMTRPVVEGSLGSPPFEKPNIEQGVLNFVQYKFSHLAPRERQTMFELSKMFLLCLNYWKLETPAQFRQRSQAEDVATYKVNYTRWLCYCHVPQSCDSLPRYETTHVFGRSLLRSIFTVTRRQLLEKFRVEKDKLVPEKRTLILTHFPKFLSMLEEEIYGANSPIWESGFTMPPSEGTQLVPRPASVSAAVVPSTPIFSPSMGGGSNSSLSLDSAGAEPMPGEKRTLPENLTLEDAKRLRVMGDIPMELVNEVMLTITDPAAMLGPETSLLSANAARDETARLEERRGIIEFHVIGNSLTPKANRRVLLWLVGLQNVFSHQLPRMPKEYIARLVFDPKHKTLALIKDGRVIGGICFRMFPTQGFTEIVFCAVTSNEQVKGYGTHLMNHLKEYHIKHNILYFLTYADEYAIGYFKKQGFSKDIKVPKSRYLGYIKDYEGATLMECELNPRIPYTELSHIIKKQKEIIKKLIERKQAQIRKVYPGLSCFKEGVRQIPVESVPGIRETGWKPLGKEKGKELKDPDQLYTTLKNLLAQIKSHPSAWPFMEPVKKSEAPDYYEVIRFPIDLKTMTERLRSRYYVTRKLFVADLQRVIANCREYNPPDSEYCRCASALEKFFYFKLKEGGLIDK
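Free CoA generated was detected with ThioGlo1 (50uM) fluorescence at Ex340nm/Em540nm, read immediately and after 20 min at room temperature. Enzyme, 20 nM in HEPES pH 7.5 buffer, saw compounds 15 min before adding 75uM H3(1-25) peptide and 70uM acetyl-CoA.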
BAZ2B block – BAZ2B (human) inhibition; Q9UIF8; AlphaScreen BAZ2B-H3K14Ac peptide displacement; Potency, µM (series often up to 114 µM), without a hit: at the top dose activity change, negative = inhibition, hits mostly inhibitors; actives 4.4% (n = 360,000); AID 504333; note: potency is the fitted concentration of half-maximal effect; % is set by controls: 0 for no effect and ±100 for the full control effect; nearly all actives have a fitted effect of over 60% in size
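BAZ2B 50 nM plus b-H3(5-23)K14Ac 50 nM, PBS pH 7.4/0.01% Tween-20, 30 min RT; compound added (max 110 uM), 30 min RT; streptavidin donor/Ni-chelate acceptor beads 10 ug/mL final, 20 min dark; AlphaScreen read.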
An asterisk follows results filed as active; i = inactive; ? = inconclusive; / = no result shown; [ ] = dose if it differs, or a comment. Unless noted, calls come from the whole dose curve; as a rule, active = well fitted curve in the direction sought with a large enough effect; inconclusive = small, poorly fitted or top-dose-only effect, or another doubt; inactive = no such curve, though single readings can be large; an effect the other way counts as inactive or inconclusive.

SMILES	HP1b chromo inh	PLK1 PBD inh	JMJD2A Tudor inh	PI5P4K alpha inh	KAT2A inh	BAZ2B block
CS(=O)(=O)Nc1cccc(C2=NN(S(=O)(=O)c3ccc(F)cc3)C(c3cccs3)C2)c1 (stereo not drawn)	-5.3%	?	79.4µM*	6.4	-9.5%	-4.7%
COc1ccccc1-c1n[nH]c(=S)n1-c1ccccc1	36.7%	-20.1%	7.94µM*	1.5	-5.1%	-27.4%
CCN1C(C(=O)c2ccccc2)=C(OC(=O)C(C)C)c2ccccc2S1(=O)=O	28.7%	/	-29.2%	/	?	-26.2%
COc1ccc(C=C2SC(=S)NC2=O)c(OC)c1OC	-8.4%	-22.7%	-31.9%	-63.5*	/	/
O=c1oc2c(-c3ccc([N+](=O)[O-])cc3)cc(O)cc2s1	?	-15.9%	-31.7%	-58.7*	?	-25.8%
C=CCN1C(=O)/C(=c2\sc3nc(=O)c(Cc4ccccc4)nn3c2=O)c2ccccc21	?	13.4µM*	56.2µM*	?	-9.4%	?
CN1/C(=C/C(=S)NC(=O)C2(C)CC2(Cl)Cl)C(C)(C)c2ccccc21 (stereo not drawn)	17.8µM*	-1.2%	35.5µM*	-0.6	-2.2%	20µM*
CCn1c(NC(=O)C2CCCCC2)nc2ccccc21	28.5%	0.8%	-22.0%	1.7	-8.3%	5.1%
COc1ccc(N(C(=O)c2cnccn2)C(C(=O)NC2CCCCC2)c2cc(OC)c(OC)c(OC)c2)cc1 (stereo not drawn)	-3.2%	-16.1%	-9.0%	-0.2	-2.5%	-0.6%
Cc1nn(-c2ccccc2)c(N)c1N=Nc1cccc(S(=O)(=O)N2CCOCC2)c1	?	-1.6%	?	2.8	-11.7%	28.2µM*
COC(=O)c1ccc(Cn2ncc3c4sc(C)cc4n(C)c3c2=O)cc1	/	/	-15.8%	/	/	/
COc1ccc(CCNC(=O)C(=O)NCC(c2ccc3c(c2)OCO3)N2CCOCC2)cc1 (stereo not drawn)	28.5%[57 µM]	/	0.3%	/	-1.4%	-2.4%
Fc1ccc2c(c1)C1C=CCC1C(c1cc3c(cc1Br)OCO3)N2 (stereo not drawn)	-24.2%	-2.6%	44.7µM*	/	-10.4%	-36.1%[57.1 µM]
CC(=O)Nc1ccc(SC[C@H](Cc2ccccc2)N2CCN(CC(C)C)CCC2=O)cc1	41.0%	33.6µM*	-27.0%	-1.6	23.4%	-20.8%
CCOC(=O)c1c(N)sc(C(=O)Nc2ccccc2)c1C	?	21.2µM*	-29.9%	-3.5	2.6%	-14.9%
Cc1ccc(NC(=O)c2ccc3c(c2)NC(=O)c2ccccc2S3)cc1	31.5%	/	-11.3%	/	-1.9%	3.7%
CCNc1ccc(Br)cc(C(=O)/C=C/c2ccc3c(c2)OCO3)c1=O	20µM*	?	44.7µM*	?	-3.6%	22.4µM*
CCOC(=O)C1CCCN(C(=O)Cc2ccc(OC)c(OC)c2)C1 (stereo not drawn)	13.2%	-11.9%	-23.6%	-2.2	-3.2%	9.3%
CCOC(=O)C1CCN(c2c(NCCC(C)C)c(=O)c2=O)CC1	35.3%	-5.3%	-6.4%	-0.6	1.9%	1.3%
Cn1c(=O)c2[nH]c(Cc3cccc(O)c3)nc2n(C)c1=O	20.9%	-11.9%	-0.7%	-7.5	/	/
Cc1ccccc1C[C@H](C(=O)O)N1C(=O)c2ccc(C(=O)O)cc2C1=O	/	/	-5.5%	/	-0.5%	-27.8%
C(=N\Nc1nncc2ccccc12)/c1ccccn1	11.4%	-10.9%	79.4µM*	-3.4	-6.6%	25.1µM*
c1ccc2c(c1)oc1c(NCCCn3ccnc3)ncnc12	26.6%	-2.5%	-21.1%	-1.6	-10.9%	?
COc1ccc(CNS(=O)(=O)c2ccc(-c3ccc(=O)[nH]n3)s2)cc1OC	44.4%	-9.4%	-26.7%	1.2	-23.6%	-5.8%
O=[N+]([O-])c1cc(-c2ccc(/C=N\n3cnnc3)o2)cc([N+](=O)[O-])c1	?	-15.2%	?	-58.8*	1.1%	-37.6%
SMILES	HP1b chromo inh	PLK1 PBD inh	JMJD2A Tudor inh	PI5P4K alpha inh	KAT2A inh	BAZ2B block
Cc1ccc(NC(=O)CCCn2c(=O)c3cccn3c3cccnc32)c(Cl)c1	26.7%	/	-15.4%	/	4.5%	-18.0%
CCNc1nc(NCC)n2c(SCC(=O)Nc3ccc(C)c(C)c3)nnc2n1	3.0%	-2.2%	-8.9%	-8.9	-15.7%	50.1µM*
Oc1ccc(/C=N/n2c(COc3ccccc3)n[nH]c2=S)c(O)c1	-13.0%	?	-22.1%	?	4.0%	-12.7%
CCCCN(C(=O)c1cccc(-n2cccc2)c1)c1c(N)n(Cc2ccccc2)c(=O)[nH]c1=O	/	/	/	/	-18.9%	44.7µM*
Cn1c(SCc2ccccc2Cl)nnc1-c1cnccn1	16.4%	-6.7%	-19.8%	-3.3	0.1%	-1.9%
Cc1cc(OC(C)C(=O)N(Cc2ccc(N(C)C)cc2)Cc2ccco2)ccc1Cl (stereo not drawn)	-27.1%	/	14.1µM*	/	-2.6%	12.6µM*
Cn1c(=O)c2c(SCC(=O)N3CCc4ccccc43)nc(-c3cccc(F)c3)nc2n(C)c1=O	43.5%[57 µM]	/	-14.9%	/	-12.7%	1.6%
NNc1nc(NCc2ccccc2)nc(N2CCOCC2)n1	25.7%	-2.7%	?	16.0	-0.6%	79.4µM*
CCC(C)(C)NC(=O)C(c1ccc(C)cc1)N(CC1CCCO1)C(=O)c1csnn1 (stereo not drawn)	4.6%	-15.8%	-9.0%	-0.3	-0.6%	0.5%
CCCCc1nc2cc(C(=O)N3CCNC(=O)C3CC(=O)OC)ccc2o1 (stereo not drawn)	32.0%	-5.2%	-10.2%	0.3	-13.7%	-7.5%
O=C(NC(=S)Nc1ccc(O)cc1)c1cncc(Br)c1	9.7%	-12.5%	-17.9%	-23.9	/	/
CCOc1ccc2nc(NC(=O)C(CCSC)NS(=O)(=O)c3cccs3)sc2c1 (stereo not drawn)	44.9%	-14.0%	56.2µM*	2.9	1.3%[0.501 µM]	?
NS(=O)(=O)c1ccc(Oc2ccc(S(N)(=O)=O)cc2)cc1	54.4%	2.3%	-4.9%	0.4	-7.1%	-0.5%
O=[N+]([O-])c1cccc(-c2ccc(CN3CCN(c4ccccc4)CC3)o2)c1	?	3.2%	35.5µM*	-6.7	-0.8%	44.7µM*
COc1ccc(CN2C(=O)C(CC(=O)NC3CC3)CC(C(=O)N3CCOCC3)=C2C)cc1 (stereo not drawn)	/	-3.4%	/	1.0	/	/
O=C1c2ccccc2C(=O)N1CCc1nc(-c2ccccn2)no1	9.0%	1.0%	-6.7%	/	-6.7%	-3.4%
COc1ccc(N2CCN(C(=O)COc3cccc4ccccc34)CC2)cc1	?	-3.1%	31.6µM*	-1.3	-2.2%	11.2µM*
CCN(CCCNc1ncnc2nc[nH]c12)c1cccc(C)c1	-19.2%	-1.0%	39.8µM*	7.3	-0.9%	50.1µM*
O=C(Nc1nccs1)c1nc[nH]c1C(=O)N1CCN(c2ccccc2)CC1	73.7%	0.4%	31.6µM*	-2.5	0.2%	/
O=c1[nH]c2ccc(NCc3ccc(-c4ccc(F)cc4)o3)cc2[nH]1	65.5%	/	-14.9%	/	-4.5%	-30.8%

Source: PubChem BioAssay (National Center for Advancing Translational Sciences (NCATS))
